Source: PubChem
ALOX12 inh: inhibitors of human 12S-lipoxygenase ALOX12 | purified 12hLO, xylenol orange hydroperoxide absorbance | Potency, µM (highest dose often 108 µM), without a hit: at the top dose activity change, negative = inhibition, hits mostly inhibitors | hit rate 1.1% among 580,000 | AID 1671190; note: % is set by controls: 0 for no effect and ±100 for the full control effect
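Purified human 12hLO (150 nM final) in 25 mM Hepes, 0.01% Triton X-100, pH 7.0 was preincubated 15 min at room temperature with compound. Then 40 uM arachidonic acid was added, 30 min. Hydroperoxide was read by Fe-XO absorbance ratio 573/405 nm.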
HP1b chromo inh: HP1-beta chromodomain-methylated histone interaction inhibition; Potency, µM (doses to about 114 µM), for inactives: at the highest dose activity change, negative = inhibition, most hits filed as inhibitors; hit rate 0.56% among 390,000; AlphaScreen HP1-beta / biotin-H3K9me3 peptide binding; note: nearly all actives have a fitted effect of over 70% in size
Target sequence (P83916 whole entry, looked up): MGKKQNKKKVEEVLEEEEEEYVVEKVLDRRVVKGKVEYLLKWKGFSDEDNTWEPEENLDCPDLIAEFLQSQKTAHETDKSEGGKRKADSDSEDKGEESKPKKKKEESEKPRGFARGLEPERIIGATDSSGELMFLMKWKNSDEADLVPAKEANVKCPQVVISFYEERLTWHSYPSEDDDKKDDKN
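HP1-beta protein (50 nM final) preincubated 30 min at room temperature with biotinylated H3(1-18)K9me3 peptide (50 nM) in PBS pH 7.4, 0.01% Tween-20, then compound added for 30 min. AlphaScreen streptavidin donor/nickel chelate acceptor beads (10 ug/mL final), 30 min dark, luminescence read.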
JMJD2A Tudor: blocks the human JMJD2A Tudor domain; Potency, µM (top dose mostly 114 µM), for inactives: at the highest dose activity change, negative = inhibition, usual class: inhibitors; hit rate 4.4% among 390,000; AID 504339; O75164; AlphaScreen JMJD2A-Tudor / H3K4me3 peptide binding; note: % is set by controls: 0 for no effect and ±100 for the full control effect; nearly all actives have a fitted effect of over 50% in size
BAZ2B inh: BAZ2B (human) inhibition; Q9UIF8; AlphaScreen BAZ2B-H3K14Ac peptide displacement; Potency, µM (doses to about 114 µM), for the others: top-dose activity change, negative = inhibition, usual class: inhibitors; hit rate 4.4% among 360,000; note: % is set by controls: 0 for no effect and ±100 for the full control effect; nearly all actives have a fitted effect of over 60% in size
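Inhibition is scored as reduced AlphaScreen emission. The BAZ2B/b-H3(5-23)K14Ac complex (50 nM each) in PBS pH 7.4, 0.01% Tween-20 meets compound (up to 110 uM) for 30 min at RT before bead addition.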
PLK1 PBD inh: blocks phosphopeptide binding to human PLK1 polo-box domain; P53350; Plk1 PBD binding of FITC phosphopeptide, fluorescence polarization; Potency, µM, for inactives: max response, negative = inhibition, usual class: inhibitors; hit rate 2.8% among 360,000; AID 720504; note: series mostly up to about 57 µM; % is set by controls: 0 for no effect and ±100 for the full control effect; nearly all actives have a fitted effect of over 65% in size
G9a inh: blocks human histone lysine methyltransferase G9a | Potency, µM (series often up to 102 µM), for the others: at the top dose activity, negative = inhibition, actives largely listed as inhibitors | G9a H3K9 monomethylation, AlphaScreen, 2 h | AID 504332 | Q96KQ7 | hit rate 8.8% among 350,000; note: % is set by controls: 0 for no effect and ±100 for the full control effect; nearly all actives have a fitted effect of over 75% in size
Target sequence (Q96KQ7 913-1193 limits assumed): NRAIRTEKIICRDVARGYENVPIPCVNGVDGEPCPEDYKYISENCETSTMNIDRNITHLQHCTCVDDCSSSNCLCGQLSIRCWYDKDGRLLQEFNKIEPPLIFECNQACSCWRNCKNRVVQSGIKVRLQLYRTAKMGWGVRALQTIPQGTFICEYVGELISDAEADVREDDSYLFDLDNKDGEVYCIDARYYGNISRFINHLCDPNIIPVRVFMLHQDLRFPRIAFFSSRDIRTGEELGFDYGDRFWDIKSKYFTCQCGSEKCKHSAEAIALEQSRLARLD
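Step 1: enzyme (final 20 nM) with compound, 15 min RT. Step 2: substrate peptide 500 nM and SAM 20 uM, 2 h RT. Step 3: anti-H3K9me1 antibody and AlphaScreen beads, 10 min, then plate read.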
* = called active by the depositor; i = inactive; ? = inconclusive; nt = not tested or not shown; [ ] = remark or other dose. Hits are enriched below; roughly 9% of the tested compounds scored in any of these assays. Calls come from the whole dose curve; as a rule, active = well fitted curve in the direction sought with a large enough effect; inconclusive = small, poorly fitted or top-dose-only effect, or another doubt; inactive = no such curve, though single readings can be large; an effect the other way counts as inactive or inconclusive. Potency is the fitted concentration of half-maximal effect.

SMILES | ALOX12 inh | HP1b chromo inh | JMJD2A Tudor | BAZ2B inh | PLK1 PBD inh | G9a inh
O=C1C[C@@H]2CCN(C(=O)NCc3ccccc3)C[C@@H]2CCN1CCN1CCNC1=O | -5%[176 µM] | nt | nt | nt | nt | nt
CC(C)=C1C2CCC1C(C(=O)Nc1cc(C)cc(C)c1)C2C(=O)O (configuration not stated) | ? | 43% | 1% | -31% | -13% | 40µM*
O=C(NCCCN1CCc2ccccc2C1)Nc1ccc(Cl)cc1 | ? | 14% | -28% | 0% | -16% | 71µM*
COc1ccc(CNCCS(=O)(=O)NN2CCOCC2)cc1 | -10% | 36% | -23% | nt | 9.5µM* | nt
O=C(c1ccc(F)cc1)C1CCN(Cc2ccccc2)CC1 | 290% | 35% | -5% | nt | 1% | nt
Clc1ccccc1OCCCCN1CCCC1 | ? | ? | 3.2µM* | ? | -2% | ?
COc1ccc2c(c1)CCCC(Br)C2=O (configuration not stated) | 40µM* | ? | 50µM* | nt | 11µM* | nt
OCCN(C=NC1=NN(c2cccc(C(F)(F)F)c2)CC1)CCO | ? | -9% | ? | -8% | -11% | nt
O=C(Cc1c(O)c2ccccc2oc1=O)c1ccc(C(F)(F)F)cc1 | 0% | 8% | -6% | 8% | -18% | -22%
CCOc1ccc(NC(=O)C2CSC(c3ccncc3)=N2)cc1 (configuration not stated) | 10% | 27% | -7% | -5% | -13% | 50µM*
C=C(C)CNC(=S)Nc1cccc(N)n1 | ? | 9% | -21% | ? | -16% | 1.3µM*
COc1cc(NC(=O)c2sc3ncnc(N(C)c4ccccc4)c3c2C)cc(OC)c1OC | 40% | nt | nt | nt | nt | nt
Clc1cccc(CN2CC[C@H](c3nc4ccccc4o3)C2)c1 | 8%[176 µM] | nt | nt | nt | nt | nt
CCCC(=O)NC(=S)Nc1ccc(N2CCN(C(=O)c3cccs3)CC2)cc1 | -26% | 4% | -27% | ? | -6% | 40µM*
CC(C)Cc1nnc(NC(=O)c2cccc(S(=O)(=O)N3CCN(C)CC3)c2)s1 | -11% | 25% | -4% | 11% | -7% | 40µM*
CC(=O)c1csc(-c2cccc(-c3nc4ccc(Cl)cn4c3NC3CCCCC3)c2)c1 | ? | -7% | ? | 56µM* | -20% | 2%[2.33 µM]
Cn1c(=O)c2c(nc(Cl)n2CC(=O)c2ccc(C(C)(C)C)cc2)n(C)c1=O | 13% | nt | nt | nt | nt | nt
CSc1nc(-c2ccco2)nn1S(=O)(=O)c1ccccc1 | nt | nt | nt | ? | nt | 20µM*
O=C(CSc1nc(NS(=O)(=O)c2ccccc2)cc(=O)[nH]1)Nc1ccc(F)cc1 | 0% | 8% | 56µM* | ? | -20% | -10%[59 µM]
NC(=O)Cn1ccc2cc(OCC3CCN(C(=O)Oc4ccccc4Cl)CC3)cnc21 | 0% | nt | nt | nt | nt | nt
Cc1cc(OCC(=O)N2CCCCC2CCN2CCCCC2)cc(C)c1Cl (configuration not stated) | 12% | nt | nt | nt | nt | nt
Cc1ccc(C)c(SCC(=O)OCC(=O)c2ccco2)c1 | 40µM* | ? | 79µM* | 50µM* | ? | ?
CC(=O)Nc1ccc(S(=O)(=O)N2CCC(N3CCN(Cc4ccc(C)cc4)C(=O)C3=O)CC2)cc1 | ? | 34% | -29% | ? | nt | -26%[59 µM]
CC(CNC(=O)c1ccc2c(c1)nc1n2CCOC1)c1ccccc1 (configuration not stated) | -7% | 20%[57 µM] | -15% | 3% | nt | -6%[59 µM]
Cc1nc2c(-c3ccc(F)cc3)cnn2c(N)c1-c1ccc(F)cc1 | 10% | 85% | 7% | 22% | -9% | 49%
SMILES | ALOX12 inh | HP1b chromo inh | JMJD2A Tudor | BAZ2B inh | PLK1 PBD inh | G9a inh
Cc1ccc(C)c(NC(=O)c2ccccc2NS(=O)(=O)c2cc([N+](=O)[O-])ccc2C)c1 | 2% | 40% | -20% | 7% | 60µM* | -12%[59 µM]
NC(=O)CNC(=O)[C@@H]1CC2(CC(c3ccccc3)=NO2)CN1C(=O)c1ccc(Br)cc1 (some centres not stated) | 10% | 30% | -19% | -23% | 3% | 31%[12.7 µM]
Cc1sc(NC(=O)CCS(=O)(=O)c2ccccc2)c(C#N)c1C | ? | ? | -34% | 3% | 13µM* | ?
CCn1nnc(NC(=O)Cc2ccc(Cl)cc2)n1 | i | 32% | -13% | -14% | -5% | 13%
COc1ccc(/C(C)=N/NC(=S)NCCc2ccccc2)cc1 | 0% | -13% | ? | 25µM* | -12% | -40%
O=C(O)CSc1sc(=S)sc1SCC(=O)O | ? | 0% | ? | -29% | 27µM* | 45µM*
CCCn1c(CNC(=O)c2ccccc2)nc2ccccc21 | 27% | 19% | -12% | -2% | -2% | 27%
O=C(NC(=S)NCC1CCCO1)c1ccc(Cl)cc1 (configuration not stated) | 40µM* | 25% | -5% | 7% | -5% | 19%[59 µM]
Cn1nc(-c2ccc(Cl)cc2)c2cc(C(=O)NC3CC3)sc21 | 8% | 2% | ? | -2% | 30µM* | 20%
CCOc1ccc(NC(=O)C2CC=CCC2C(=O)O)cc1 (configuration not stated) | -9% | 25% | -6% | -7% | -4% | -4%[59 µM]
Cc1ccc(CNC(=S)Nc2cc(C(=O)O)ccc2C)cc1 | ? | 0% | -11% | 11% | -19% | -33%
COc1ccc(C(=O)NCCC2CCN(C(=O)Nc3ccc(C)c(F)c3)CC2)cc1 | 45% | nt | nt | nt | nt | nt
COCCN(C)C[C@@H]1CN(C(=O)c2c(-c3ccccc3)ccnc2C)C[C@@H]1CO | 30% | nt | nt | nt | nt | nt
COc1ccc(-n2cccc2C=O)cc1OC | -5% | 29% | -7% | -30% | 1% | 16%
N#C/C(=C/c1ccc(N2CCOCC2)o1)c1nc2ccccc2[nH]1 | ? | -19% | ? | ? | 101% | 8.9µM*
CN1CCN(CCCCOc2ccccc2C=O)CC1 | ? | ? | 4µM* | 22µM* | -12% | nt
COc1ccc(S(=O)(=O)NCC2CCCN(C(=O)c3cccnc3)C2)cc1 (configuration not stated) | 2% | 27% | 2%[57.1 µM] | -5% | -14% | nt
Cc1cccc(/N=C/C2=C(O)CC(C)(C)CC2=O)n1 | -4% | 25% | -2% | 1% | 0% | ?
Cc1ccc(Nc2nc(N)nc(CN3CCCCCC3)n2)cc1 | 0%[57.4 µM] | 28% | 50µM* | 11µM* | ? | ?
CC(C)C[C@H](N)CSSC[C@@H](N)CC(C)C | nt | nt | nt | nt | nt | 16µM*
CCN(CC)C(=O)Oc1ccc(Cl)c2cccnc12 | -2% | -5% | -3% | -13% | -7% | 31%
